Growth inhibition data for 38 compounds are collected here from PubChem BioAssay (NCI).

Assay [1] can be described thus: NCI Yeast Anticancer Drug Screen. Data for the rad50 strain (AID 155).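 Also: 0% = growth of vehicle-only cultures of the same strain.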 Conditions: S. cerevisiae rad50 strain growth inhibition; at 50.0 µM; stronger effect = higher value. In short, it runs like this:
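Readout: growth inhibition relative to vehicle-treated cultures. Compound exposure was carried out in a genetically defined yeast strain deficient in DNA damage repair.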

Assay [2] in a line: NCI Yeast Anticancer Drug Screen. Data for the mec2-1 strain (AID 157). Conditions: S. cerevisiae mec2-1 strain, at 50.0 µM, stronger effect = higher value. In short, it runs like this: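 Mutant yeast (mec2-1) grown with compound; growth inhibition relative to vehicle control reported.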
Assay [3] can be described thus: NCI Yeast Anticancer Drug Screen. Data for the sgs1 mgt1 strain (AID 161).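 Also: 0% = growth of cultures given vehicle only.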 Particulars: S. cerevisiae sgs1 mgt1 strain, at 50.0 µM, stronger effect = higher value. A digest of the protocol: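 Yeast cells carrying a defined DNA-repair defect were exposed to test compounds. Growth inhibition was measured relative to vehicle-treated controls.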
The nature of assay [4]: NCI Yeast Anticancer Drug Screen. Data for the bub3 strain (AID 167). Conditions: S. cerevisiae bub3 mutant strain, at 50.0 µM, stronger effect = higher value. A digest of the protocol: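 Readout: yeast growth inhibition, expressed relative to vehicle-only wells. The test organism is a mutant strain from a panel with lesions in DNA repair or checkpoint genes.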
A short description of assay [5]: NCI Yeast Anticancer Drug Screen. Data for the mlh1 rad18 strain (AID 175). Particulars: S. cerevisiae mlh1 rad18 strain growth inhibition; at 50.0 µM; stronger effect = higher value. In short, it runs like this:
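Genetically defined yeast (DNA repair-deficient) exposed to compounds; growth inhibition determined relative to vehicle.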

Assay [6] in a line: NCI Yeast Anticancer Drug Screen. Data for the cln2 rad14 strain (AID 165).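 Also: 0% = growth equal to vehicle treated cultures.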 Particulars: S. cerevisiae cln2 rad14 strain, at 50.0 µM, stronger effect = higher value. In short, it runs like this:
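Readout is yeast growth inhibition versus vehicle-treated controls, using a strain with cln2 and rad14 alterations exposed to compound.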

This is part of a sample that, as a whole, favours compounds with a hit. Of some 79,000 tested, about 15% had one in any assay. A number with no mark means an inactive call. Active and inactive are the calls of the source. Rule as the data show it: active = growth inhibition above about 70%; inactive = the rest.

As to `CC1NC(=O)C(C)C(c2ccccc2)N(N=O)C1c1ccccc1` (centres undefined), the growth inhibition in assay [1] is -10.7%; in assay [2] it was 7.8%; in assay [3], 14.6%; in assay [4] it was -25.6%; in assay [5], 11%.

Take `COc1ccc(C2CC(c3c(C)nn(-c4ccccc4)c3-c3ccc(C)cc3O)=NN2c2ccccc2)cc1` (centres undefined): the growth inhibition in assay [1] is -3.95%; in assay [2], -12.3%; in assay [3], -11.1%; in assay [4], -3%; in assay [5], 50.5%.

For the compound `Nc1ccc(Cl)c(S(=O)(=O)O)c1`, the growth inhibition in assay [1] is 21.7%; in assay [2], -4.35%; in assay [3], 7.05%; in assay [4] it was 10.4%; in assay [5] it was 17.1%.

`COc1cc(-c2ccccc2)c(OC)cc1CCl`: the growth inhibition is 4.05% in assay [1]; 2.95% in assay [2]; 17.8% in assay [3]; 13.7% in assay [4]; 20% in assay [5].

In the case of `CCOP(=O)(OCC)C(NC(=O)C(C(F)(F)F)C(F)(F)F)c1ccccc1` (centres undefined), the growth inhibition was 7.85% in assay [1]; 16.2% in assay [2]; 0.05% in assay [3]; 34.1% in assay [4]; -14.1% in assay [5].

As to `CC(Cl)C(=O)N(C)c1ccccc1` (centres undefined), the growth inhibition in assay [1] is 3.6%; in assay [2] it was -14.8%; in assay [3], -2.9%; in assay [4], -14.8%; in assay [5], -14.1%.

As for `Cn1c(N)c(N=O)c(=O)n(C)c1=O`, the growth inhibition in assay [1] is -28.9%; in assay [2], -18.8%; in assay [3], -1.6%; in assay [4] it was -5.65%; in assay [5], -9.9%.

For `CN(C)C(=S)/N=c1\ssc(=S)n1Cc1ccccc1`, the growth inhibition was -10.4% in assay [1]; -24.9% in assay [2]; -4.55% in assay [3]; -17.9% in assay [4]; -86.5% in assay [5].

With `O=C1NNCc2c1sc1ccccc21`, the growth inhibition in assay [1] was 0.25%; in assay [2], -4.15%; in assay [3], -17.4%; in assay [4], -11.7%; in assay [5], 4.6%.

In the case of `Cc1cc(Cl)c2c(C)ccc(C)c2n1`, the growth inhibition was -4.25% in assay [1]; -31.9% in assay [2]; 9.85% in assay [3]; 4% in assay [4]; 8.95% in assay [5].

In the case of `CC1CN(CCCOC(=O)Nc2cccc3ccccc23)CCN1Cc1ccccc1` (centres undefined), the growth inhibition in assay [1] is 81.2% (active); in assay [2], 94% (active); in assay [3], 95.8% (active); in assay [4], 82% (active); in assay [5], 95.8% (active).

As for `COc1ccc(-c2cn3c([nH]c(=O)c4cc(Br)ccc43)c2C#N)cc1`, the growth inhibition in assay [1] was 5.55%; in assay [2], -5.3%; in assay [3] it was -3.7%; in assay [4], 2.2%; in assay [5] it was 16.1%.

As to `COc1ccc2c(c1)CCc1cc(OC)ccc1/[N+]([O-])=[N+]\2[O-]`, the growth inhibition is -1.2% in assay [1]; 1.25% in assay [2]; 6.8% in assay [3]; -5.1% in assay [4]; 14.8% in assay [5].

As for `Nc1ncnc2c1nnn2CC(O)CO` (centres undefined), the growth inhibition in assay [1] is -36%; in assay [2], -19.2%; in assay [3], -17.4%; in assay [4], -2.9%; in assay [5], 5.2%.

For `COc1cc(/C=N\N=C(/C)c2ccc(C)cc2C)cc(OC)c1OC`, the growth inhibition in assay [1] is 21.4%; in assay [2], 23.1%; in assay [3] it was 24.8%; in assay [4] it was 24.9%; in assay [5], 24.6%.

As for `Cc1cc2c(C#N)c3ccccc3c(=O)n2c2ccccc12`, the growth inhibition is -0.95% in assay [1]; 6.75% in assay [2]; -1.25% in assay [3]; -13.7% in assay [4]; 3.4% in assay [5].

Take `c1ccc2[nH]cnc2c1`: the growth inhibition was 7.85% in assay [1]; -1.55% in assay [2]; 0.65% in assay [3]; 8.7% in assay [4]; -46.8% in assay [5].

For `CCCCNC(=O)OCCN=c1c2ccccc2ccc2ccccc12`, the growth inhibition in assay [1] was -25.6%; in assay [2], -31.4%; in assay [3], -9.95%; in assay [4] it was -1.3%; in assay [5], -15.4%.

As for `CS/C(=C\c1ccc(C(=O)c2ccc(C)cc2)n1C)S(C)=O` (centres undefined), the growth inhibition was 16.6% in assay [1]; 15.2% in assay [2]; 42.4% in assay [3]; -0.7% in assay [4]; 35.5% in assay [5].

As to `C#CC(O)C(CC)CCCC` (centres undefined), the growth inhibition in assay [1] is -11.1%; in assay [2], -46.5%; in assay [3], -14.7%; in assay [4], -12.8%; in assay [5], 13.8%.

With `COc1ccc(NC(=O)C2=C(SC)C(C#N)C(=O)N=C2N)cc1` (centres undefined), the growth inhibition is -25.1% in assay [1]; -12.5% in assay [2]; 0.2% in assay [3]; -31.4% in assay [4]; 1.3% in assay [5].

In the case of `CCOc1ccc(N=Nc2c(O)n(-c3ccc(Br)cc3)c(=S)n(-c3ccc(OC)cc3)c2=O)cc1`, the growth inhibition in assay [1] is 28.8%; in assay [2], -8.7%; in assay [3], -9.1%; in assay [4], 1.35%; in assay [5], 2.3%.

`C/C(=C1\C(=O)Nc2ccccc21)c1cccnc1`: the growth inhibition was -8.2% in assay [1], -9.25% in assay [2], -9.5% in assay [3] and -7.55% in assay [5].

Consider `CNc1ccn(C2OC(CO)C(O)C2O)c(=O)n1` (centres undefined), for which the growth inhibition in assay [1] was -9.5%; in assay [2], -7.5%; in assay [3] it was -2.05%; in assay [4] it was 10.1%; in assay [5] it was 8.25%.

In the case of `Cc1c(C)c(C)c(CCl)c(CCl)c1C`, the growth inhibition in assay [1] is 36.1%; in assay [2], 16.9%; in assay [3] it was 31.9%; in assay [4], 8.3%; in assay [5], 24.6%.

On to `O=C(O)c1cc(=O)[nH]c(=O)[nH]1`, for which the growth inhibition in assay [1] was -17.6%; in assay [2], 0.05%; in assay [3] it was -14.9%; in assay [4] it was -6.5%; in assay [5] it was -21.2%.

`CC1C[C@]2(C)C(=NCCN)Nc3ccccc3[C@@H]2N(C)c2ccccc21` (some centres undefined): the growth inhibition in assay [1] is -14.4%; in assay [2] it was -25.6%; in assay [3] it was -10.8%; in assay [4], -13.2%; in assay [5], 13.3%.

`CC(=O)n1[nH]c(=O)n(-c2ccc(Cl)cc2)c1=O`: the growth inhibition in assay [1] was -36.5%; in assay [2], -37.2%; in assay [3], -30.1%; in assay [4], -22.2%; in assay [5], -73%.

Consider `CC(=O)NC1CCCCC1C1CCC([N+](=O)[O-])CC1` (centres undefined), for which the growth inhibition in assay [1] is 12.6%; in assay [2], -1.75%; in assay [3], -12.5%; in assay [4], 6.9%; in assay [5] it was 6.05%.

For `COC(=O)CC(=O)/C(=C/C(C/C=C(\C(=O)CC(=O)OC)C(=O)OC)OC)C(=O)OC` (centres undefined), the growth inhibition in assay [1] is 40.1%; in assay [2], 22.8%; in assay [3], 8.9%; in assay [4], 3.85%; in assay [5] it was 32.3%.

For `O=NN(CC(=O)O)c1ccc2ccccc2c1`, the growth inhibition is 2.55% in assay [1]; -7.3% in assay [2]; 13.8% in assay [3]; -14.9% in assay [4]; -2.85% in assay [5].

Take `CC1(Cc2ccccc2)NC(=S)NC1=O` (centres undefined): the growth inhibition in assay [1] is -1.25%; in assay [2] it was -10.8%; in assay [3], -9.9%; in assay [4] it was -1.7%; in assay [5], -7.35%.

Turning to `O/N=C(/CC(O)(c1ccccc1)c1ccccc1)c1ccccc1`, the growth inhibition was 22.6% in assay [1]; -6.8% in assay [2]; 7.8% in assay [3]; -17.9% in assay [4]; 27.4% in assay [5].

`C=CCNC(=S)Nc1c(C)cc(C)cc1C`: the growth inhibition in assay [1] is 7.2%; in assay [2], 8.4%; in assay [3], 9.65%; in assay [4], 4.3%; in assay [5], 12.2%.

Regarding `N/C(=C\C(=O)c1ccccc1)C(=O)c1ccccc1`, the growth inhibition in assay [1] is 5.7%; in assay [2], 4.65%; in assay [3], -15.5%; in assay [4], 0.65%; in assay [5] it was -1.55%.

On to `O=C(/C=C/c1cccs1)c1ccc(C(=O)/C=C/c2cccs2)cc1`, for which the growth inhibition was -32.6% in assay [1]; -46.4% in assay [2]; -18% in assay [3]; -3.5% in assay [4]; -31.9% in assay [5].

For `CC(C)(C(=O)c1cccnc1)c1cccnc1`, the growth inhibition is 4.25% in assay [1]; 17.1% in assay [3]; 2.3% in assay [6]; 17.1% in assay [4]; 12.7% in assay [5].

`Cc1cc(Br)cc(C)c1NC(=O)C(=O)C(C(=O)c1ccncc1)C1OC(=O)c2ccccc21` (centres undefined): the growth inhibition was -12.6% in assay [1]; -51.9% in assay [3]; 15.8% in assay [6]; 16.2% in assay [4]; -7.35% in assay [5].
